# Test results from the supplement of paper PMC8728848.
# This excerpt belongs to a sample that is enriched for the strongest signals.
# B1: Epa3to2 (Candida glabrata) (protein)
# chain: MGSSHHHHHHSSGLVPRGSHMKRELSSQNPFGYPIGCSPQDVAIIPGLTMELYSYPIVSGTPPNCYDASYVDPEYPRTGYLKRKMVGKSTGVTGNLNYKYSVEKACMVKYGNLPAGYNYNEPLTVSNFTMILYGYFKAQTTGLHTFFVNADDLLYINFGAGNAFDCCKREDSKTKLGEYVAYDIWHVDSSKNKVSLFLEKDLYYPIRMFFNNRDNNSSLDLSFSVNGATDQISDFSGYLYSVPDQPDTCPAHIGYDTTCR
# What was measured:
# Assay in all cases: glycan array binding signal (z-score within array); higher = stronger binding
# Details in all cases: glycan notation: IUPAC condensed, linker removed
# [1] = molecular target: GlcNAc(b1-2)Gal(b1-3)GalNAc
# Procedure, shortened: (§1)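 The Consortium for Functional Glycomics database supplied 3228 glycan arrays, of which those lacking an available protein sequence were dropped. The binding signal, a within-array Z-score, was averaged across arrays of the same protein sequence and across linkers. Negative scores can be read as non-binding.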
# [2] = molecular target: Man(a1-3)[Man(a1-6)]Man(a1-6)[Man(a1-2)Man(a1-3)]Man(b1-4)GlcNAc(b1-4)GlcNAc
# Procedure, shortened: as §1
# [3] = molecular target: Man(a1-3)[Man(a1-6)]Man(a1-6)[Man(a1-3)]Man
# Procedure, shortened: as §1
# [4] = molecular target: Neu5Ac(a2-3)Gal(b1-3)GlcNAc(b1-2)Man(a1-3)[Neu5Ac(a2-3)Gal(b1-3)GlcNAc(b1-2)Man(a1-6)]Man(b1-4)GlcNAc(b1-4)GlcNAc
# Procedure, shortened: as §1
# [5] = molecular target: Neu5Ac(a2-3)Gal(b1-4)Glc
# Procedure, shortened: as §1
# [6] = molecular target: Neu5Ac(a2-3)Gal(b1-4)GlcNAc(b1-2)Man
# Procedure, shortened: as §1
# [7] = molecular target: Neu5Ac(a2-3)Gal(b1-4)GlcNAc(b1-2)[Neu5Ac(a2-3)Gal(b1-4)GlcNAc(b1-4)]Man(a1-3)[GlcNAc(b1-4)][Neu5Ac(a2-3)Gal(b1-4)GlcNAc(b1-2)[Neu5Ac(a2-3)Gal(b1-4)GlcNAc(b1-6)]Man(a1-6)]Man(b1-4)GlcNAc(b1-4)GlcNAc
# Procedure, shortened: as §1
# [8] = molecular target: Neu5Ac(a2-3)Gal(b1-4)GlcNAc(b1-2)[Neu5Ac(a2-3)Gal(b1-4)GlcNAc(b1-4)]Man(a1-3)[GlcNAc(b1-4)][Neu5Ac(a2-3)Gal(b1-4)GlcNAc(b1-4)Man(a1-6)]Man(b1-4)GlcNAc(b1-4)GlcNAc
# Procedure, shortened: as §1
# [9] = molecular target: Neu5Ac(a2-3)Gal(b1-4)[Fuc(a1-3)]GlcNAc(b1-2)Man
# Procedure, shortened: as §1
# [10] = molecular target: Neu5Ac(a2-3)[Neu5Ac(a2-6)]GalNAc
# Procedure, shortened: as §1
# [11] = molecular target: Neu5Ac(a2-6)Gal(b1-4)GlcNAc(b1-2)Man(a1-3)Man(b1-4)GlcNAc(b1-4)GlcNAc
# Procedure, shortened: as §1
# [12] = molecular target: Neu5Ac(a2-6)GalNAc(b1-4)GlcNAc
# Procedure, shortened: as §1
# [13] = molecular target: Neu5Ac(a2-8)Neu5Ac
# Procedure, shortened: as §1
# [14] = molecular target: Neu5Ac(a2-8)Neu5Ac(a2-3)Gal(b1-4)GlcNAc
# Procedure, shortened: as §1
# [15] = molecular target: Neu5Ac(a2-8)Neu5Ac(a2-8)Neu5Ac(a2-3)[GalNAc(b1-4)]Gal(b1-4)Glc
# Procedure, shortened: as §1
# [16] = molecular target: Neu5Gc(a2-3)Gal(b1-4)Glc
# Procedure, shortened: as §1
# [17] = molecular target: Neu5Gc(a2-3)Gal(b1-4)GlcNAc(b1-3)Gal(b1-4)GlcNAc(b1-2)Man(a1-3)[Neu5Gc(a2-3)Gal(b1-4)GlcNAc(b1-3)Gal(b1-4)GlcNAc(b1-2)Man(a1-6)]Man(b1-4)GlcNAc(b1-4)GlcNAc
# Procedure, shortened: as §1
# [18] = molecular target: Neu5Gc(a2-6)GalNAc
# Procedure, shortened: as §1
binder,measurement,setting,value
B1,glycan array binding signal (z-score),[1],-1.16
same,glycan array binding signal (z-score),[2],3.92
same,glycan array binding signal (z-score),[3],0.52
same,glycan array binding signal (z-score),[4],-0.658
same,glycan array binding signal (z-score),[5],7.38
same,glycan array binding signal (z-score),[6],2.24
same,glycan array binding signal (z-score),[7],1.37
same,glycan array binding signal (z-score),[8],-0.302
same,glycan array binding signal (z-score),[9],-0.793
same,glycan array binding signal (z-score),[10],-1.13
same,glycan array binding signal (z-score),[11],2.19
same,glycan array binding signal (z-score),[12],-0.698
same,glycan array binding signal (z-score),[13],1.01
same,glycan array binding signal (z-score),[14],0.968
same,glycan array binding signal (z-score),[15],0.534
same,glycan array binding signal (z-score),[16],0.038
same,glycan array binding signal (z-score),[17],-0.277
same,glycan array binding signal (z-score),[18],2.12
